Records with an inconclusive call do not appear. The source made the active and inactive calls. Calls follow the shape of the dose curve; as a rule, active = well fitted inhibition curve with a large enough effect; inconclusive = small, poorly fitted or top-dose-only effect; inactive = flat fitted curve, though single readings scatter.
Assays:
Assay in all cases: qHTS profiling for inhibitors of Plasmodium falciparum proliferation (AID 504749); also: nearly all actives have a fitted effect of over 60% in size
Conditions in all cases: P. falciparum in erythrocytes, SYBR Green DNA, 72 h; series mostly up to 28.7 µM
[1] = system: 3D7
Outline: (§1)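 SYBR Green fluorescence of parasite DNA, read after lysis and overnight dark incubation, measured growth over 72 h in erythrocyte culture at 0.3% parasitemia and 2.5% hematocrit. Data normalised to DMSO and 0.29 uM artemisinin, with plate-drift correction.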

[2] = system: CP185
Outline: as §1

[3] = system: CP203
Outline: as §1

[4] = system: CP211
Outline: as §1

[5] = system: CP217
Outline: as §1

[6] = system: CP250
Outline: as §1

[7] = system: CP252
Outline: as §1

[8] = system: CP256
Outline: as §1

[9] = system: CP262
Outline: as §1

[10] = system: CP265
Outline: as §1

[11] = system: CP291
Outline: as §1

[12] = system: CP305
Outline: as §1

[13] = system: CP315
Outline: as §1

[14] = system: CP335
Outline: as §1

[15] = system: DIV30
Outline: as §1

[16] = system: Dd2
Outline: as §1

[17] = system: ECU
Outline: as §1

[18] = system: HB3
Outline: as §1

[19] = system: N140
Outline: as §1

[20] = system: TAB113
Outline: as §1

Measured: Potency
Potency is read from the fitted curve at half-maximal effect.

C[C@]12C=CC(=O)C=C1CC[C@@H]1C2CC[C@]2(C)OC(=O)CCC12 (stereo partly specified)
inactive: all assays above

COc1ccc2c3c1O[C@H]1[C@@H](O)C=C[C@H]4C(C2)NCCC341 (stereo partly specified)
inactive: all assays above

C[C@@H]1CC[C@H]2[C@@H](C)C(=O)O[C@@H]3OC4(C)CC[C@@H]1C32OO4 (stereo partly specified)
active: [1] 7.9 nM | [2] 8.9 nM | [3] 13.5 nM | [4] 16.9 nM | [5] 10 nM | [6] 14.1 nM | [7] 10 nM | [8] 10 nM | [9] 13.5 nM | [10] 7.9 nM | [11] 10.7 nM | [12] 13.5 nM | [13] 23.9 nM | [14] 6.7 nM | [15] 8.5 nM | [16] 6.3 nM | [17] 5.6 nM | [18] 8.9 nM | [19] 5.6 nM | [20] 5.6 nM

C=C1Nc2ccccc2C(=O)N1c1ccccc1C
inactive: all assays above

CCOC(=O)/C=C(C)/C=C/CC(C)CCCC(C)C (stereo unspecified)
inactive: all assays above

CCCN1CCCC2Cc3nc(N)ncc3CC21 (stereo unspecified)
inactive: all assays above

OCC(O)[C@H]1O[C@@H]2O[C@H](C(Cl)(Cl)Cl)O[C@@H]2[C@H]1O (stereo partly specified)
inactive: all assays above

CCCCCc1cc(O)c2c(c1)OC(C)(C)C1CC=C(C)CC21 (stereo unspecified)
active: [1] 2820 nM | [2] 6310 nM | [3] 2130 nM | [4] 5360 nM | [5] 2240 nM | [6] 7080 nM | [7] 3160 nM | [8] 11200 nM | [9] 4260 nM | [10] 3550 nM | [11] 6750 nM | [12] 12000 nM | [13] 4260 nM | [14] 3380 nM | [15] 2390 nM | [16] 2510 nM | [17] 2000 nM | [18] 5010 nM | [19] 1120 nM | [20] 2000 nM

Cc1cc(C)cc(C(=O)OC2CC3CCC(C2)N3C)c1 (stereo unspecified)
not listed: [16] | [17]
inactive: all other assays above

CN1C2CCC1C(C(=O)O)C(OC(=O)c1ccccc1)C2 (stereo unspecified)
inactive: all assays above

OC[C@@H](O)[C@H]1O[C@@H]2OC(C(Cl)(Cl)Cl)O[C@H]2[C@H]1O (stereo partly specified)
inactive: all assays above

Nc1nc(O)c(-c2ccccc2)o1
not listed: [20]
inactive: all other assays above

CC1(C)[C@@H](C=C(Cl)Cl)[C@@H]1C(=O)OCc1c(F)c(F)cc(F)c1F
inactive: all assays above

C=CC[N+]1(C)CCC23c4c5ccc(O)c4O[C@H]2C(=O)CC[C@@]3(O)C1C5 (stereo partly specified)
inactive: all assays above

Cc1ccc2c(c1)[C@@H]1CN(C)CC[C@H]1N2
not listed: [15]
inactive: all other assays above

CC1OC(O[C@H]2C[C@@H](O)[C@]3(CO)[C@@H]4C(CC[C@]3(O)C2)[C@@]2(O)CC[C@H](C3=CC(=O)OC3)[C@@]2(C)C[C@H]4O)C(O)C(O)C1O (stereo partly specified)
inactive: all assays above

CCCCCC(O)C1C(=O)OC(C)C(O)\C=C/C=C\C=C/C=C\C=C(\C)C(O)C(O)C(O)CC(O)CC(O)CC(O)CC(O)CC1O (stereo unspecified)
inactive: all assays above

C[C@H](N)Cc1ccccc1
inactive: all assays above

C#CCN1CC(=O)N(COC(=O)[C@@H]2[C@@H](C=C(C)C)C2(C)C)C1=O
inactive: all assays above

CCC(=O)OC1(c2ccccc2)CCN(C)CC1C (stereo unspecified)
active: [16] 5620 nM
inactive: [1] | [4] | [9] | [13] | [15] | [17] | [18]

C[C@]12CCC3C(CCC4=C(Cl)C(=O)CC[C@@]43C)C1CCC2O (stereo partly specified)
inactive: all assays above

CC1CC[C@@]2(NC1)OC1CC3C4CC[C@@H]5CC(O)CC[C@@]5(C)C4CC[C@]3(C)C1C2C (stereo partly specified)
active: [17] 12600 nM
not listed: [5] | [8] | [10] | [14] | [15] | [16] | [18] | [19]
inactive: all other assays above

Source: PubChem BioAssay (NCATS)
